Experimental data reported in PubChem BioAssay (NCI).
Compounds without any hit were thinned out: in the full panel of roughly 83,000, 20% have a hit.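 Cells were grown in 96-well plates and exposed to the test compound at a single concentration for 48 hours; results are reported as percent growth, with values below 10 considered active.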 Activity calls are given as the source filed them.

Experiments:
Assay in all cases: NCI-60 one-dose screen, 48 h (100 = growth as untreated, 0 = no growth, -100 = all killed)
Details in all cases: 10 µM unless noted
[1] = system: NCI-H23 lung
[2] = system: NCI-H226 lung
[3] = system: NCI-H322M lung
[4] = system: HOP-62 NSCLC
[5] = system: NCI-H460 lung
[6] = system: HOP-92 NSCLC
[7] = system: NCI-H522 lung
[8] = system: A549/ATCC NSCLC
[9] = system: 786-0 renal
[10] = system: COLO 205 colon

Measured: growth

CC(C)(C)c1ccc(O)c(-c2ccccc2)c1
inactive: [1] 105% | [2] 122% | [3] 104% | [4] 112% | [5] 112% | [6] 94.5% | [7] 83.5% | [8] 109% | [9] 109% | [10] 105%

Oc1ccc2ccccc2c1N=Nc1nccs1
active: [2] -0.189% | [9] -40.2%
inactive: [1] 40% | [3] 15.7% | [4] 20.2% | [5] 10.2% | [6] 46.9% | [7] 178% | [8] 43.6% | [10] 21.4%

O=C1/C(=C/c2ccccn2)CCc2ccccc21
inactive: [1] 105% | [2] 98.2% | [3] 113% | [4] 113% | [5] 102% | [6] 91.5% | [7] 89.9% | [8] 99.3% | [9] 101%

CN(C)c1ccc2cc3c(cc2c1)Oc1ccccc1N3.[Cl][Zn][Cl]
inactive: [1] 78.7% | [2] 91.2% | [3] 84.7% | [4] 105% | [5] 96.8% | [6] 98.8% | [8] 91.8% | [9] 104% | [10] 19.2%
active: [7] -7.15%

CCOc1ccc(C(CN2CCOCC2)C(C)=O)cc1OC (stereo not drawn)
inactive: [1] 98.9% | [2] 98.9% | [3] 117% | [4] 104% | [5] 108% | [6] 102% | [8] 101% | [9] 63.7% | [10] 58%
active: [7] -51.6%

COC(=O)c1cc([N+](=O)[O-])cc([N+](=O)[O-])c1Cl
inactive: [1] 98.3% | [2] 102% | [3] 106% | [4] 102% | [5] 102% | [6] 99.7% | [8] 101% | [9] 102%
active: [7] -74% | [10] -64.1%

O=C1c2ccccc2Cc2cccc(Cl)c21
inactive: [1] 95.5% | [2] 94.6% | [3] 85.4% | [4] 98.8% | [5] 117% | [6] 110% | [7] 85.8% | [8] 91.7% | [9] 89.1%

Cc1cc(Br)c2nsnc2c1[N+](=O)[O-]
inactive: [2] 44.4% | [3] 88.2% | [4] 55.6% | [6] 62.5% | [8] 54.4% | [9] 17.8%
active: [1] -6.95% | [5] 2% | [7] -40% | [10] 0.766%

CC1=CC(=NC(=O)CBr)C=C/C1=N\S(=O)(=O)c1ccccc1
inactive: [1] 80.2% | [2] 68.3% | [3] 107% | [4] 75.1% | [5] 98.4% | [6] 52.9% | [8] 87% | [9] 53.6% | [10] 59.5%
active: [7] -80.4%

CCOc1ccc(Nc2nc3c(s2)C(=O)c2ccccc2C3=O)cc1
inactive: [1] 41.9% | [2] 87% | [3] 105% | [4] 113% | [5] 94.4% | [6] 85.1% | [7] 51.5% | [8] 94% | [9] 108% | [10] 100%

N#CC1c2ccccc2C=CN1C(=O)CCCl (stereo not drawn)
inactive: [1] 94.2% | [2] 94.1% | [3] 93.8% | [4] 99.8% | [5] 106% | [6] 60.7% | [8] 96.2% | [9] 82%
active: [7] -71.6%

O=[N+]([O-])c1ccc(C2N(Cc3ccc(Cl)cc3)CCN2Cc2ccc(Cl)cc2)cc1
active: [6] -1.91%
inactive: [1] 97.5% | [2] 95.1% | [3] 75.5% | [4] 94.5% | [5] 101% | [7] 75.8% | [8] 96% | [9] 81.7%

CN(C)CC(C)(CN(C)C)C(=O)/C=C/c1c(Cl)cccc1Cl
inactive: [1] 45.9% | [2] 11.1% | [3] 70.6% | [4] 94.6% | [5] 57.9% | [6] 40.1% | [8] 80.6% | [10] 101%
active: [7] -80.9% | [9] -44%

OCCOSCCO
inactive: [1] 107% | [2] 102% | [3] 119% | [4] 104% | [5] 111% | [6] 124% | [7] 96.1% | [8] 111% | [9] 100% | [10] 119%

CC(=O)c1c(O)c(C)c(O)c2c1OC1=CC(=O)C(C(C)=O)C(=O)C12C (stereo not drawn)
active: [6] -0.143%
inactive: [1] 79.1% | [2] 88.6% | [3] 60.3% | [4] 74.3% | [5] 89.1% | [7] 71.7% | [8] 96% | [9] 69.9%

NC(=S)Nc1ccc2c(c1)Cc1ccccc1-2
inactive: [1] 83.1% | [2] 77.8% | [3] 89.2% | [4] 84.2% | [5] 94.8% | [6] 63.9% | [7] 62.9% | [8] 72.5% | [9] 115% | [10] 98.2%

Cc1nc(Sc2nc3ccc([N+](=O)[O-])cc3s2)sc1C
inactive: [3] 89.2% | [4] 72.2% | [5] 11.7% | [8] 55.9% | [9] 19.6% | [10] 27.1%
active: [1] -3.96% | [2] 2.43% | [6] 1.28% | [7] -48.1%

CCOC(=O)C1=NN(c2ccccc2)C(=O)/C1=C\N1C(=O)/C(=C/c2cccc(O)c2)SC1=S
inactive: [1] 87.8% | [2] 103% | [3] 98.9% | [4] 84% | [5] 103% | [6] 73.6% | [7] 82.3% | [8] 79.3% | [9] 98.8% | [10] 114%

COc1cc(NC(=O)C2=C(C)NC(C)=C(C(=O)Nc3cc(OC)c(Cl)cc3OC)C2c2cccc([N+](=O)[O-])c2)c(OC)cc1Cl
inactive: [1] 34.6% | [2] 45.7% | [3] 46.3% | [4] 43.2% | [5] 36.8% | [6] 13.2% | [7] 46.8% | [8] 35.7% | [9] 39% | [10] 50.5%

CCCCN(CCCC)CCCCCCCCCCO
inactive: [1] 97% | [2] 105% | [3] 95.1% | [4] 104% | [5] 110% | [6] 129% | [7] 75.9% | [8] 115% | [9] 92.1% | [10] 106%

COc1ccc(NC(=O)/C(=C/N2C(=O)/C(=C/c3ccc(OC)c(OC)c3)NC2=S)C(C)=O)cc1
inactive: [1] 64.5% | [2] 83.1% | [3] 71.1% | [4] 58.4% | [5] 65.6% | [7] 46.8% | [8] 63.8% | [9] 99.2% | [10] 107%
active: [6] 3.15%

Oc1cc(Cl)ccc1Cc1ccc(Cl)cc1O
inactive: [1] 20.6% | [2] 96.6% | [3] 97% | [4] 60.5% | [5] 46% | [7] 33.8% | [8] 73.7% | [9] 92.8%
active: [6] -14.4%

CCOC(=O)c1c(C)[nH]c2ccc(O)cc12
inactive: [1] 103% | [2] 94.3% | [3] 99.7% | [4] 107% | [5] 98.3% | [6] 103% | [7] 52.7% | [8] 95.7% | [9] 100% | [10] 113%

NCCCN(CCCN)CCCNCc1c2ccccc2c(CNCCCN(CCCN)CCCN)c2ccccc12
inactive: [1] 92.2% | [2] 87.2% | [3] 84.4% | [4] 87.2% | [5] 93.9% | [6] 95.9% | [7] 89.7% | [8] 95.2% | [9] 99.1% | [10] 95.9%

CCN(CC)CCNc1ccc([N+](=O)[O-])c2sc3ccccc3c(=O)c12
inactive: [1] 34.6% | [2] 18.4% | [3] 14.2% | [4] 16.9% | [6] 16.9% | [7] 12.7% | [9] 37.2%
active: [5] 3.12% | [8] 7.92% | [10] 1.96%

Oc1c(C(Nc2ccccc2)c2ccccc2)ccc2cccnc12 (stereo not drawn)
active: [7] 4.85%
inactive: [1] 51% | [2] 33.2% | [3] 46.4% | [4] 24.1% | [5] 20.7% | [6] 19.9% | [8] 37.3% | [9] 39.3% | [10] 16.8%

O=C1C=CC(=O)N1c1cc(Cl)c(Cl)cc1Cl
inactive: [1] 100% | [2] 100% | [3] 90.6% | [4] 100% | [5] 107% | [6] 107% | [7] 84.4% | [8] 103% | [9] 96%

CCCCCCN(CCCCCC)CCCNc1nccc2ccccc12
inactive: [1] 12% | [2] 42.9% | [3] 28.7% | [4] 64.3% | [8] 14.3%
active: [5] 3.2% | [6] -14.6% | [7] 4.1% | [9] 5.89% | [10] -66%

OC(c1cc(C23CC4CC(CC(C4)C2)C3)nc2c(Cl)cc(Cl)cc12)C1CCCCN1 (stereo not drawn)
active: [1] -53.9% | [2] -69.4% | [3] -19.3% | [4] -88.6% | [5] -71.4% | [6] -80.7% | [7] -81% | [8] -74.6% | [9] -55% | [10] -87.2%
